# TDP1 cell noCPT: qHTS for Inhibitors of human tyrosyl-DNA phosphodiesterase 1 (TDP1): qHTS in cells in absence of CPT | DT40 Tdp1-/- hTDP1 cells, no CPT, ATP luminescence, 48 h | Potency, µM (doses to about 46.2 µM), for the others: top-dose activity change, negative = growth inhibition, most hits filed as inhibitors | 420,000 tested, 15% active; further: potency means the concentration at half of the fitted maximal effect; nearly all actives have a fitted effect of over 55% in size
#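 Luminescent ATP content (CellTiter-Glo) served as the growth readout. Knockout chicken DT40 cells expressing human TDP1 were exposed to compounds without camptothecin for a minimum 48 hr at 37 °C.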
# Gal4-VP16 FLuc: counter-screen for ROR gamma inhibitors: Gal4-VP16 reporter. Drosophila S2 Gal4-VP16 UAS-luciferase, luminescence, 20 h. Potency, µM (series often up to 53.6 µM), for the others: at the top dose activity, negative = inhibition, usual class: inhibitors. 310,000 tested, 3.5% active;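 further: Gal4-VP16 expression switched on by copper sulfate through the metallothionein promoter; potency means the concentration at half of the fitted maximal effect; nearly all actives have a fitted effect of over 50% in size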
# TDP1 cell CPT: growth inhibition of DT40 Tdp1-/-;hTDP1 cells with camptothecin (screen for TDP1 inhibitors). chicken DT40 Tdp1-/-;hTDP1 cells + 20 nM CPT, ATP luminescence, 48 h. 420,000 tested, 12% active. Potency, µM (top dose mostly 46.2 µM), without a hit: at the highest dose activity change, negative = growth inhibition, actives largely listed as inhibitors; further: potency means the concentration at half of the fitted maximal effect; nearly all actives have a fitted effect of over 55% in size
#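 Chicken DT40 Tdp1-/- cells stably complemented with human TDP1 were seeded at 400 cells/well in medium containing 20 nM camptothecin, exposed to pin-transferred compounds, and grown at 37 °C for at least 48 hr. Viability was read as ATP luminescence.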
# LDHA block: inhibitors of human lactate dehydrogenase A | purified LDHA, NADH/diaphorase-resazurin fluorescence; hits give low values | 480,000 tested, 0.15% active | P00338 | activity change, % (values are at about 110 or 230 µM); in the data active means activity change below about -30%; inconclusive means mostly about -25% to -30%;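 further: plate controls were DMSO wells for no effect and wells without enzyme for full effect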
#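 Human LDH5 (2 nM) was incubated with 0.06 mM NADH and 0.2 mM pyruvate for 5 min at room temperature in Tris pH 7.4. Remaining NADH was coupled through diaphorase/resazurin, and resorufin fluorescence was read at 0 and 20 min.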
# RORgamma inh: blocks mouse ROR gamma transcriptional activity; 310,000 tested, 5.4% active; Potency, µM (titrated, usually from 53.6 µM), for inactives: top-dose activity change, negative = inhibition, hits mostly inhibitors; Drosophila S2 Gal4-RORgamma UAS-luciferase reporter, 20 h; AID 2551; P51450; further: potency means the concentration at half of the fitted maximal effect; nearly all actives have a fitted effect of over 60% in size
# Target sequence (P51450 whole entry, looked up, the tested form may be a part): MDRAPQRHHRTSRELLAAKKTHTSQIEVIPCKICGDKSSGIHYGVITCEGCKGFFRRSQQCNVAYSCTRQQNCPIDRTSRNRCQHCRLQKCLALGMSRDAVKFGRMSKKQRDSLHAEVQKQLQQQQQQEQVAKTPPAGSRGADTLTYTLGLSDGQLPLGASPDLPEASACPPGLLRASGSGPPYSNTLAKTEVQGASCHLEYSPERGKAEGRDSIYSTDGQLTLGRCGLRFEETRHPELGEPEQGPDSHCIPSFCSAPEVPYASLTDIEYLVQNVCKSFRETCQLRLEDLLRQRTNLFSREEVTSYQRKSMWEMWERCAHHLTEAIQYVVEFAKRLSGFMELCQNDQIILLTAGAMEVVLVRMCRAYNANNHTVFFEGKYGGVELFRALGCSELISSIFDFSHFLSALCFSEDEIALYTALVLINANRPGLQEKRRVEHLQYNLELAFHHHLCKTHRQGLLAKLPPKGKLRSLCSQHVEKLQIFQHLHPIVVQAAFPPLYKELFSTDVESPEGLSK
#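 Stable Schneider cell line, Gal4 DNA-binding domain fused to ROR gamma, UAS-luciferase. Cmpd 1 hr RT → CuSO4 700 uM final → 20 hr RT → luciferase reagent 10 min → luminescence.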
# IL1B secr inh: inflammasome signaling inhibition, IL-1 beta readout. THP-1 LPS/ATP IL-1B secretion, AlphaLISA, 16 h; hits give low values. activity change, % at 57.5 µM. 360,000 tested, 4.7% active; in the data active means activity change below about -50%; inconclusive means mostly about -30% to -49%
#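 THP-1 cells pretreated 1 hr with compounds (up to 57.5 uM final), then stimulated with LPS (250 ng/mL final) plus ATP (1.25 mM final); secreted IL-1B measured by AlphaLISA after 16 hr, decreased signal indicating inhibition.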
# * = called active by the depositor; ? = inconclusive; / = not tested or not shown; [ ] = dose if it differs, or a comment. The list is not random: actives were taken first. Their share in the collection is about 18%. Unless noted, the call rests on the fitted dose curve; in most records, active means well fitted curve in the direction sought with a large enough effect; inconclusive means small, poorly fitted or top-dose-only effect, or another doubt; inactive means no such curve, though single readings can be large; an effect the other way counts as inactive or inconclusive. Unless noted, on the % scale 0 is the no-effect control and ±100 the full control effect.
SMILES,TDP1 cell noCPT,Gal4-VP16 FLuc,TDP1 cell CPT,LDHA block,RORgamma inh,IL1B secr inh
Cc1nn(CCCC(=O)NCCc2ccc(Cl)cc2)c(=O)c2nn(-c3ccccc3)c(C)c12,?,?,?,-12,-5%,-8
COc1cc(OC)cc(C(=O)NC(C)(C)CC(C)(C)C)c1,/,/,/,0,/,/
FC(F)(F)c1ccc(CN2C[C@@H]3C(c4ccc(Cl)nc4)C4(c5cccnc5)CC3(C4)[C@H]2c2ccccc2)cc1 (stereo partly drawn),16µM*,-18%,?,2,-3%,-12
COc1ccc(C(=O)OCC(=O)Nc2c(C(C)C)cccc2C(C)C)c(OC)c1OC,/,/,/,-4,/,/
CCCC(=O)OCc1cc(=O)oc2cc(O)ccc12,/,/,/,-3,/,/
CCOc1ccc(Oc2coc3cc(O)ccc3c2=O)cc1,/,/,/,6,/,/
CCC(CC)c1nnc(NC(=O)[C@@H](NC(=O)c2cccc(C)c2)C(C)C)s1,-6%,16µM*,29%,-3,20µM*,15
CCCN1CNc2c(c(=O)[nH]c(=S)n2CCc2ccccc2)C1,-19%,-2%,-9%,-11,-9%,17
CCOc1ccc(OCC(=O)NCCN2CCN(S(=O)(=O)c3ccc(C)cc3)CC2)cc1,/,/,/,-9,/,/
Cc1ccc(/C=C/c2ccc3cccc(O)c3n2)s1,16µM*,?,?,13,14µM*,-16
Cc1ccc(C2Cc3ccccc3N2)c(C)c1 (stereo not drawn),/,/,/,-14,/,/
COc1ccc(-c2nc3cc(C(C)C)ccc3o2)cc1NC(=O)c1ccccc1[N+](=O)[O-],10µM*,/,8.2µM*,2,/,/
O=S(=O)(Nc1ccc2cn[nH]c2c1)c1ccccc1C(F)(F)F,/,/,/,10,/,/
Cc1ccc(NC(=O)C2c3ccccc3-c3ccccc32)cc1,?,/,6.5µM*,-6,/,-2
CCOC(=O)C1CCCN(C(=O)CN2C(=O)C(CC)Oc3ccc(C)cc32)C1 (stereo not drawn),-16%,-5%,?,3,3%,28
CCOC(=O)c1c2ccccc2[n+]([O-])n1[C@@H](C)C(N)=O,-7%,/,21µM*,5,/,27
Cc1ccccc1C(=O)Nc1nnc(-c2cccnc2)o1,-3%,5µM*,-1%,3,3.2µM*,18
CCOC(=O)C(NC(=O)COc1cccc2ccccc12)C(=O)OCC,/,/,/,13,/,/
CCOc1ccc(S(=O)(=O)NCCC(=O)Nc2cccc(C(=O)OC)c2)cc1,-22%,?,0%,-7,24%,-74*
COc1ccccc1CCNC(=O)c1cccc(N2CCCCS2(=O)=O)c1,/,/,/,-11,/,/
CC(=O)NCCC(=O)Nc1cc(S(=O)(=O)Nc2ccc(Cl)cc2)ccc1N1CCCC1,?,-5%,?,-8,33%,-2
COc1ccc(Cl)cc1C(=O)Nc1ccc(-n2cnnn2)cc1,/,/,/,-14,/,/
CC(C)(C)n1cnc2cc(NCc3ccccc3O)ccc21,?,-3%,?,9,-34%,?
Cc1ccc(C)c(CN2CCCN(CC(=O)Nc3ccc(C)c(C)c3)S2(=O)=O)c1,16µM*,/,?,-3,/,/
CCCCn1nc(C(=O)NC(C)c2ccc3c(c2)OCCO3)c2ccccc2c1=O (stereo not drawn),/,/,/,10,/,/
SMILES,TDP1 cell noCPT,Gal4-VP16 FLuc,TDP1 cell CPT,LDHA block,RORgamma inh,IL1B secr inh
CCCNC(=O)N(C)Cc1nc(-c2ccccc2)no1,/,/,/,8,/,/
Cc1cccc(C(=O)N(C2CCCCC2)C2CCCCC2)c1,/,/,/,0,/,/
S=c1[nH]nc(-c2cc(-c3ccccc3)n[nH]2)n1/N=C/c1cccc(Cl)c1,-22%,?,?,-23,?,21
CC(C)c1ccc(Nc2nnc(SCC(=O)NCC3CCCO3)s2)cc1 (stereo not drawn),16µM*,/,?,-7,/,11
COc1ccc(Nc2c3c(nc4ccccc24)CCC3)c(OC)c1,16µM*,2%,15µM*,-2,1%,?
CN(C)S(=O)(=O)c1ccc(N2CCCC2)c(C(=O)Nc2nc3ccc(F)cc3s2)c1,-30%,12%,-21%,-9,?,-51*
COc1cccc(C(C(=O)NCc2ccccc2)N2CCN(c3ccccc3F)CC2)c1OC (stereo not drawn),16µM*,/,21µM*,-6,/,-26
O=C(CCSc1ccc(Br)cc1)c1ccc(O)cc1,4.1µM*,-7%,3.7µM*,-3,-20%,-25
CC(=O)c1ccc(N2CCN(C(=O)CCCn3c(=O)[nH]c4ccc(Br)cc4c3=O)CC2)cc1,13µM*,-9%,15µM*,0,?,-30
NC(N)=NCc1cccc(I)c1,2.9µM*,-3%,6.5µM*,-7,-9%,0
O=C(COc1ncnc2ccc(Br)cc12)NCc1ccccc1,/,/,/,-6,/,/
Fc1ccccc1CNC(=S)NCc1ccc(Cl)cc1,-20%,?,-11%,1,7.9µM*,13
Cc1ccc(Cl)cc1-n1ncc2c(NCCC3=CCCCC3)ncnc21,?,/,16µM*,3,/,/
O=C(CSc1nnc(COc2ccccc2)n1Cc1ccco1)NCc1ccco1,-16%,2%,6%,4,4%[10 µM],0
CCOc1ccccc1/C=N\Nc1cnn(Cc2ccccc2)c(=O)c1Cl,?,5%,23µM*,2,37%,?
O=C(NC(=S)Nc1cccnc1Cl)c1ccc(Cl)cc1,-20%,?,-28%,-2,8.9µM*,7
O=C(OCCOc1ccc(Cl)cc1)c1ccccc1C(=O)c1ccc(Cl)cc1,/,/,/,5,/,/
Cc1cccc(NS(=O)(=O)c2ccc(C)c(C(=O)NCC(c3cccs3)N3CCOCC3)c2)c1 (stereo not drawn),16µM*,/,?,4,/,0
O=C(c1cccs1)N1CCN(c2nc3ccccc3s2)CC1,?,19%,?,-7,?,52
Cc1nn(CC(O)c2ccc(F)cc2F)c(=O)c2ccccc12 (stereo not drawn),/,/,/,-24,/,/
C[C@H](CO)N1C[C@H](C)[C@@H](CN(C)C(=O)Nc2ccccc2F)Oc2cc(Br)ccc2S1(=O)=O,-11%,/,-3%,-2,/,25
O=C(c1cnc(N2CCN(c3ccccn3)CC2)c2ccccc12)N1CCN(c2cccc(Cl)c2)CC1,12µM*,1.6µM*,13µM*,0,?,-60*
CCCOc1ccc(C(=O)Nc2ccc(NC(=O)c3ccccc3)c(C)c2)cc1,16µM*,/,?,-8,/,/
O=C(Nc1ccc(Br)cc1)C1CCCC1,-11%,1%,-10%,-5,-21%,-4
NNC(=O)c1cc(O)c(O)c(O)c1,?,-3%,15µM*,8,-16%,1
COc1ccccc1N1CCN(S(=O)(=O)c2ccc(-c3cc(C(F)(F)F)on3)s2)CC1,?,/,?,-2,/,/

# High-throughput results: PubChem BioAssay, National Center for Advancing Translational Sciences (NCATS)
